Screens from PubChem BioAssay.
In the library only some 32% were active in any assay of this set; here they are far more common.
CYP2C9 activ – CYP2C9 (human) activation; P11712; recombinant CYP2C9, luciferin-H conversion, luminescence; active compounds read high; factor 1 = untreated enzyme, 0 = blocked; activation factor at 5 µM; 96,000 compounds, 1.4% hits;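 active = activation factor of 2 or more for CYP2C9 at a 5 µM dose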;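 also: 0 = sulfaphenazole-blocked wells and 1 = vehicle-only wells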
Target sequence (P11712 whole entry, looked up): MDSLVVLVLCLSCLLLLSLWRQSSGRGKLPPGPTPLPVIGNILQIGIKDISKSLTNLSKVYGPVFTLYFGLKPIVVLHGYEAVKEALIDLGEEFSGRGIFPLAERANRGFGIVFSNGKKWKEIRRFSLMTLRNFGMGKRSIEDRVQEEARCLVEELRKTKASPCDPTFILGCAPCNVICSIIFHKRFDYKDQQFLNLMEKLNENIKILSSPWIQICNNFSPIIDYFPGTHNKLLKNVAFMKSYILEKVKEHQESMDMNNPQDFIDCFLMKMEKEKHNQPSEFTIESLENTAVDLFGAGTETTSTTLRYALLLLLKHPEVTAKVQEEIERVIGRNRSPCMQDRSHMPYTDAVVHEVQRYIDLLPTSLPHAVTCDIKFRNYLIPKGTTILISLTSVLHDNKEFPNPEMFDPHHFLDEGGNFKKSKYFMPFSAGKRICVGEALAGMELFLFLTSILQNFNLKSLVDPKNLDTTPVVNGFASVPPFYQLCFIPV
PostGolgi ctrl – inhibits growth of the yeast control strain; efflux-deficient yeast background strain, growth absorbance A615, 16 h; inhibition, % at 10 µM; 98,000 compounds, 5% hits; AID 738
PostGolgi yeast – growth inhibition of a yeast mutant, post-Golgi transport screen | post-Golgi transport phenotypic cell assay | inhibition, % at 10 µM | 98,000 compounds, 0.9% hits | AID 739;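 also: yeast cells grown in 1536-well plates; yeast grown about 18 h at 30C before absorbance read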
CYP2C9 inhib – human CYP2C9 inhibition | CYP2C9 Supersomes, luciferin-H conversion, luminescence | inhibition, % at 5 µM | 96,000 compounds, 20% hits | AID 777;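 active = blocking of liver enzyme CYP2C9 beyond about 50% at 5 µM, limit read from the data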
CYP2C19 inhib – human CYP2C19 inhibition. P33261. 96,000 compounds, 21% hits. inhibition, % at 5 µM. CYP2C19 Supersomes, luciferin-H EGE luminescence, 30 min;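 active = CYP2C19 inhibition above a set limit at 5 µM in the primary screen, cut at about 50% in these data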;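 also: plate controls were negative control wells for no effect and 2.5 mM tranylcypromine positive control for full effect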
CYP2C19 activ – cytochrome P450 2C19 (human) activation; activation factor at 5 µM; 96,000 tested, under 10 active; recombinant CYP2C19, luciferin-H EGE luminescence; active compounds read high; 0 = fully inhibited enzyme, 1 = untreated enzyme;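 active = activation factor of at least 2 at 5 µM in the primary screen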;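 also: 0 = wells with 2.5 mM tranylcypromine and 1 = vehicle-only wells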
Numbers without * were called inactive; / = not tested or not shown. Rule as the data show it, unless noted: active = inhibition above about 30%; inactive = the rest.

SMILES	CYP2C9 activ	PostGolgi ctrl	PostGolgi yeast	CYP2C9 inhib	CYP2C19 inhib	CYP2C19 activ
CCOC(=O)c1cn(-c2nc(-c3ccc(Cl)c(Cl)c3)cs2)c2c(F)c(N3CCOCC3)c(F)cc2c1=O	0.8	15	-5	17	-5	1.1
Cc1ccc(-c2nnn(CC(=O)N(c3ccccc3F)C(C(=O)NCC3CCCO3)c3c[nH]c4ccccc34)n2)cc1 (centres undefined)	0.2	11	-2	75*	36	0.6
Cc1onc(-c2ccccc2)c1C(=O)N1CCCc2ccccc21	0.8	20	3	22	69*	0.3
COc1ccc(OC)c(CN2CCCC(CO)C2)c1 (centres undefined)	1.1	3	-1	-8	-10	1.1
c1ccc2c(c1)CCCN2Cc1nnnn1C1CCCC1	0.4	21	-1	59*	96*	0
O=c1nc2scc(-c3ccccc3)n2c2ccccc12	1	14	2	2	16	0.8
Cc1cccc(C)c1N(CC(=O)Nc1cccc(N(C)S(C)(=O)=O)c1)S(C)(=O)=O	0.4	6	-8	58*	35	0.6
CCC(=O)n1nc(-c2ccccc2)nc1N	1	2	3	1	16	0.8
O=S(=O)(Nc1ccc2c(c1)OCO2)c1cccs1	0.3	3	6	66*	91*	0.1
O=C(Nc1ccccc1C(=O)N1CCCC1)c1cccc(S(=O)(=O)N2CCCCCC2)c1	0.2	21	14	80*	54*	0.5
Cc1cc(NC(=O)c2ccc(NC(=O)C(C)Oc3ccccc3)cc2)no1 (centres undefined)	/	-13	-2	/	/	/
O/N=C(/CN(O)/C=C1/C=CC=N1)c1cccs1	1	10	3	4	10	0.9
COc1ccc(-n2c(C)c(C(C)=O)c3cc(O)ccc32)cc1	0.4	32*	-1	61*	90*	0.1
O=C(OCn1nnc2ccccc2c1=O)c1cccs1	1	-7	2	-4	20	0.8
O=C(NCc1cccs1)c1ccc(CS(=O)(=O)c2ccc(Cl)cc2)o1	0.3	6	-4	72*	52*	0.5
c1ccc(C2C3=C(Nc4ncnn42)c2ccccc2CCC3)cc1 (centres undefined)	0.7	1	6	30	52*	0.5
Cc1ccc(C(=O)Nc2ccc3nccnc3c2)cc1	0.9	0	6	8	8	0.9
CCc1cc2c(=O)c(-c3nc4ccccc4[nH]3)coc2cc1OC(=O)N1CCOCC1	0.8	3	31*	25	7	0.9
Cc1ccc2[nH]c(=O)c(CN(CC3CCCO3)S(=O)(=O)c3cccc4nsnc34)cc2c1 (centres undefined)	0.1	-6	14	91*	79*	0.2
CC(C)Oc1cccc(C(=O)Nc2ccc(NC(=O)c3ccco3)cc2)c1	0.7	5	4	34	29	0.7
COc1cc(C2C(C(=O)c3ccco3)=C(O)C(=O)N2c2cc(C)on2)cc(Br)c1O (centres undefined)	0.4	2	5	60*	0	1
CCC(=O)N1c2ccc(S(=O)(=O)CCC(=O)N3CCn4c3nc3ccccc34)cc2CC1C (centres undefined)	0.5	7	0	47	26	0.7
CCCn1c(-c2ccc(F)cc2)cnc1SCC(=O)O	0.9	7	0	14	6	0.9
CCOc1ccc(-n2c(SCC(=O)Nc3cc(C)on3)nnc2-c2c[nH]c3ccccc23)cc1	0.6	-10	6	40	14	0.9
Nc1ncnc2nc(SCCc3ccccc3)[nH]c12	0.9	/	/	11	20	0.8
SMILES	CYP2C9 activ	PostGolgi ctrl	PostGolgi yeast	CYP2C9 inhib	CYP2C19 inhib	CYP2C19 activ
Cc1ccc(S(=O)(=O)Nc2cccc3ncccc23)s1	2.5*	36*	-2	-154	45	0.6
N#C/C(=N\Nc1ccc(Cl)cc1)C(=O)c1ccccc1	0.9	79*	7	7	69*	0.3
Cc1cc(C(C)(C)C)oc1C(=O)N(CC(=O)NC1CCCC1)c1cccc(C(F)(F)F)c1	0.8	0	-7	22	32	0.7
Cc1ccc(NC(=S)Nc2nc(CC(=O)Nc3ccccc3)cs2)cc1	0.7	-7	14	28	59*	0.4
CCOc1ccc(NC(=O)CCN2CCN(c3ccccc3OC)CC2)cc1	0.8	-4	-1	17	6	0.9
Cc1cc(C(=O)COC(=O)c2ccccc2O)c(C)n1Cc1cccs1	0.5	3	-4	49	57*	0.4
CCC(=O)Nc1ccc(S(=O)(=O)Nc2ncccn2)cc1	0.9	31*	2	9	4	1
Cc1nn(CCC#N)c(NC(=O)c2ccc(Cl)cc2Cl)c1P(=O)(Nc1ccc([N+](=O)[O-])cc1)N1CCOCC1 (centres undefined)	0.9	2	0	11	-6	1.1
O=C(c1cccc(F)c1)N1CCN(CC2CC3C=CC2C3)CC1 (centres undefined)	0.7	-1	25	32	90*	0.1
CCC(C)(C)NC(=O)C(c1cccc(OC)c1)N(C(=O)c1ccn[nH]1)c1cccc(OC)c1 (centres undefined)	0.8	2	-1	23	74*	0.3
O=C(O)CCC(=O)N1CCN(c2cccc(Cl)c2)CC1	1.2	4	-2	-24	6	0.9
COc1ccccc1S(=O)(=O)Cc1ccc(C(=O)N2CCN(c3ccccc3)CC2)o1	0.8	7	-4	22	24	0.8
Cc1ccc2oc(=O)c3cnn(CC(=O)NC4CCCCC4C)c3c2c1 (centres undefined)	1	-5	1	3	10	0.9
Cn1nnc2cc(NC(=O)NCc3ccc4c(c3)OCO4)ccc21	1	5	-1	-2	24	0.8
Cc1ccc([N+](=O)[O-])cc1-c1ccc2cccc(C)c2n1	1	2	-8	-5	16	0.8
Cc1cc(NC(=O)CN2CCCCC2C)no1 (centres undefined)	1.1	2	1	-7	6	0.9
Cc1ccc(NC2=NCC(=O)N2Cc2ccc3c(c2)OCO3)cc1	0.1	16	3	86*	88*	0.1
COc1ccc2cc(CN(CC3CCCO3)S(=O)(=O)c3ccc(C(C)=O)cc3)c(=O)[nH]c2c1 (centres undefined)	0.4	6	0	60*	35	0.6
CS(=O)(=O)N(CC(=O)Nc1ccc2c(c1)OCO2)c1ccc(Cl)cc1	0.1	10	-5	90*	88*	0.1
CCc1nc2c(nnn2Cc2ccc(F)cc2)c(=O)[nH]1	0.9	7	-3	10	88*	0.1
O=C1CN(C(=O)COC(=O)CCC(=O)c2ccc3c(c2)OCCO3)c2ccccc2N1	1.1	4	-3	-10	11	0.9
Cc1cc(C(=O)CSc2nnnn2-c2ccc(O)cc2)c(C)n1Cc1ccc2c(c1)OCO2	0.7	16	-5	25	99*	0
Cc1ccc(-c2nc(N)n(C(=O)Cc3ccccc3)n2)cc1	1	15	-8	-2	6	0.9
O=C(C(NS(=O)(=O)c1cccs1)c1ccccc1)N1CCN(c2ccccc2)CC1 (centres undefined)	0.7	6	6	28	54*	0.5
CCOc1ccc(-c2cc(C(=O)N3CCN(C)CC3)c3ccccc3n2)cc1	0.8	5	0	22	-4	1
